Bioassay records: PubChem BioAssay, National Center for Advancing Translational Sciences (NCATS)
Shown are actives, neighbours in structure and some others; about 6.3% of the full set was active somewhere.
TGFb inhibitor: inhibitors of TGF-b signaling; AID 588855; Potency, µM (highest dose often 46.1 µM), inactives show at the highest dose activity, negative = inhibition, actives largely listed as inhibitors; HepG2 CAGA-GFP TGF-b/SMAD3 reporter, GFP fluorescence, 18 h; TGF-beta stimulated, 500 pg/mL final; hit rate 1.2% among 410,000; also: % is scaled to controls: 0 for no effect and ±100 for the full control effect; nearly all actives have a fitted effect of over 65% in size
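First, reporter cells (HEPG2 CAGA-GFP) rested 2 h at 37 degrees C. Next, compounds were pinned in and TGF-beta added to 500 pg/mL final. After 18 h, GFP was imaged per cell and summed per well.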
S2 tox: cell viability loss in ATXN counter-screen; AID 651635; S2 cells (HEK-293 line with an ATXN2-luciferase reporter) viability, CellTiter-Fluor protease fluorescence, 24 h; hit rate 0.49% among 400,000; Potency, µM (highest dose often 56.7 µM), actives largely listed as cytotoxic; also: nearly all actives have a fitted effect of over 40% in size
HepG2 tox: HepG2 cytotoxicity, counter-screen for TGF-b inhibitors; Potency, µM (top dose mostly 46.1 µM), for the others: at the top dose activity change, negative = cytotoxicity, actives largely listed as cytotoxic; HepG2 CAGA-GFP viability, ATP luminescence, 18 h; hit rate 0.76% among 410,000
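HepG2 CAGA-GFP cells (1000/well, DMEM with 1% FBS) received compound, then TGF-beta at 500 pg/mL final, and were incubated 18 hours at 37 degrees C. Viability was read by CellTiter-Glo luminescence. Media-only wells were set as complete cell-killing and DMSO as no toxicity.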
RORgamma inh: blocks mouse ROR gamma transcriptional activity; Drosophila S2 Gal4-RORgamma UAS-luciferase reporter, 20 h; AID 2551; Potency, µM (top dose mostly 53.6 µM), inactives show at the top dose activity change, negative = inhibition, actives largely listed as inhibitors; hit rate 5.4% among 310,000; also: % is scaled to controls: 0 for no effect and ±100 for the full control effect; nearly all actives have a fitted effect of over 60% in size
Target sequence (P51450 whole entry, looked up, the tested form may be a part): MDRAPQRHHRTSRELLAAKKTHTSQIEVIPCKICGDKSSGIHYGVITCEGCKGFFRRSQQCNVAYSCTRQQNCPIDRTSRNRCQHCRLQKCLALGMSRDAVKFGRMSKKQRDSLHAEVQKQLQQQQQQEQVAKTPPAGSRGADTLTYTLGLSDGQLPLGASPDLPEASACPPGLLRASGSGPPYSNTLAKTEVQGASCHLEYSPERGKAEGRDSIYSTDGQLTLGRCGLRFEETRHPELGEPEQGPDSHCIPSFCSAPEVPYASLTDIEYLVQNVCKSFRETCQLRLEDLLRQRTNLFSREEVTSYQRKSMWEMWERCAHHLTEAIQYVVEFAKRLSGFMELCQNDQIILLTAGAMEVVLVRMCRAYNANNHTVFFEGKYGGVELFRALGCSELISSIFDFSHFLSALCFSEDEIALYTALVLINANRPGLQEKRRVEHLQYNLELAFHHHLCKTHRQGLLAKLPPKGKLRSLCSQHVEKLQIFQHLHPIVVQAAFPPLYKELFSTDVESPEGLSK
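Using a luciferase readout, inhibitors were identified by reduced reporter activity in Drosophila cells coexpressing a copper-inducible Gal4–ROR gamma fusion and UAS-driven Photinus luciferase, incubated 20 hr after 700 uM copper sulfate.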
ATXN2 expr inh: reduces ATXN2 reporter expression in HEK-293 cells. HEK-293 ATXN2-luciferase reporter, luminescence, 24 h. Potency, µM (series often up to 57 µM), for inactives: top-dose activity change, negative = inhibition, hits mostly inhibitors. hit rate 0.72% among 360,000; also: % is scaled to controls: 0 for no effect and ±100 for the full control effect; nearly all actives have a fitted effect of over 55% in size
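qHTS (up to 57 uM final) was run with 24 h compound exposure of reporter cells at 37 °C. Each well was multiplexed: SteadyGlo luminescence measured ATXN2-luciferase expression after a fluorogenic Gly-Phe-AFC viability readout (25 uM final).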
VP16 counter: inhibits Gal4-VP16 luciferase reporter, ROR gamma counter-screen. Potency, µM (doses to about 53.6 µM), for inactives: at the highest dose activity, negative = inhibition, actives largely listed as inhibitors. hit rate 3.5% among 310,000. Drosophila S2 Gal4-VP16 UAS-luciferase, luminescence, 20 h. AID 2546;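 also: Gal4-VP16 expression switched on by copper sulfate through the metallothionein promoter; % is scaled to controls: 0 for no effect and ±100 for the full control effect; nearly all actives have a fitted effect of over 50% in size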
Active calls of the source: *; i = inactive; ? = inconclusive; / = no result shown; [ ] = remark or other dose. Calls follow the shape of the dose curve; as a rule, active = well fitted curve in the direction sought with a large enough effect; inconclusive = small, poorly fitted or top-dose-only effect, or another doubt; inactive = no such curve, though single readings can be large; an effect the other way counts as inactive or inconclusive. Potency is read from the fitted curve at half-maximal effect.

SMILES | TGFb inhibitor | S2 tox | HepG2 tox | RORgamma inh | ATXN2 expr inh | VP16 counter
O=C(CSCc1ccccc1)NNC(=S)Nc1cccc(Cl)c1Cl | ? | i | -44% | 6.3µM* | 3% | ?
COc1cccc(CNC(=S)Nc2cc(OC)ccc2OC)c1 | -9% | ? | -1% | 13µM* | 4%[11.3 µM] | ?
O=C(O)CCN1C(=O)C(=C2CCCCCC2)SC1=S | -14% | i | -23% | ? | 20% | 2%
CCCCC(=O)NC(c1ccco1)c1cc(Cl)c2cccnc2c1O (configuration not stated) | ? | / | -5% | 0% | ? | 0%
Cc1ccsc1C(=O)N1CCC(CO)(Cc2ccccc2)CC1 | -1% | i | -6% | 10µM* | -8% | ?
COc1cccc(O)c1CN1CCC(C(=O)Nc2ccc(-c3cccc(C)c3)cc2)CC1 | ? | i | 13µM* | 10µM* | ? | 14µM*
C=CCOc1ccc(CNn2cn[nH]c2=S)cc1OC | 0% | i | -5% | -27% | 5% | 9%
O=c1c2c(nc3c(-c4ccccc4)c[nH]n13)CCCC2 | -14% | i | 9% | 10µM* | -8% | ?
O=C(c1ccccc1)N(c1ccccc1)c1nccc2ccccc12 | -8% | i | -7% | / | -6% | /
Cc1cccc(Cn2c(COc3ccc(Cl)cc3)nc3ccccc32)c1 | ? | i | -27% | / | 10% | /
COc1ccc(N(C(C)C(=O)N/N=C/c2ccc(OCC(C)C)cc2)S(C)(=O)=O)cc1 (configuration not stated) | -5% | ? | -24% | 21% | 4% | ?
CCc1c(C)sc(NC(=O)c2cc(-c3cc(OC)ccc3OC)on2)c1C#N | 2% | / | 2% | -6% | 14µM* | -8%
c1ccc(Nc2cc(-c3ccccc3)nc3ncnn23)cc1 | 17% | i | -18% | 16µM* | -23% | ?
O=C(CCc1ccccc1)N1CCc2c([nH]c3ccccc23)C1c1ccc(F)cc1 (configuration not stated) | ? | / | -20% | / | / | /
COc1cccc(O)c1CN1CCC(C(=O)Nc2ccc(Oc3cccnc3)cc2)CC1 | 4% | i | 0% | 30% | -21% | 4%
CCn1c(SCC(=O)Nc2ccccc2)nc2c(c1=O)SCC2 | 9% | i | -11% | / | / | /
Cc1ccc2nc(-c3ccc(N)cc3)sc2c1 | -23% | i | -38% | 4.5µM* | ? | 10µM*
CCC(=O)NC[C@H](Cc1ccc(OCCc2nc(-c3ccccc3)oc2C)cc1)NC(C)=CC(=O)c1ccc(C(F)(F)F)cc1 | / | / | / | / | 22µM* | /
CC(C)(C)c1ccc(S(=O)(=O)/N=C2\C=C(NS(=O)(=O)c3ccccc3)C(=O)c3ccccc32)cc1 | ? | ? | -51% | 2% | -17% | -5%
COc1ccc(CCNC(=S)c2ccccc2)cc1OC | -2% | i | -27% | ? | -19% | 16µM*
COc1ccc(-c2ccc3c(c2)C2CC3CCN2)cc1 (configuration not stated) | 21% | i | -22% | / | -1% | /
CC1COC(=C2C(=O)OCC2C)C1 (configuration not stated) | 5% | i | 0% | / | / | /
Cc1cccc(NC2=C(Cl)C(=O)OC2OC(=O)c2ccco2)c1 (configuration not stated) | 5% | i | -20% | 11µM* | 2% | ?
Cc1ccc(-n2nc3cc(C)c(NC(=O)c4ccc(-c5ccccc5)o4)cc3n2)cc1 | 6% | / | 4% | / | / | /
Cc1ccc(C)c(NC(=S)N=Nc2c(O)n(C)c3ccc(S(=O)(=O)N4CCOCC4)cc23)c1 | ? | i | -42% | 0.63µM* | -15% | 1.1µM*
SMILES | TGFb inhibitor | S2 tox | HepG2 tox | RORgamma inh | ATXN2 expr inh | VP16 counter
CCc1ccccc1NC(=S)N=Nc1c(O)n(C)c2ccc(S(=O)(=O)N3CCOCC3)cc12 | ? | ? | -16% | 1.1µM* | ? | 4.5µM*
O=C(NNC(=O)c1cccnc1SCc1cccc([N+](=O)[O-])c1)c1ccc(F)cc1 | -4% | ? | 9% | ? | ? | ?
CC(C)CC(=O)Nc1ccc2oc(-c3cccnc3)nc2c1 | 1% | i | 0% | 5% | 29% | 1%
Cn1nc(C(C)(C)C)cc1C(=O)NCc1ccc(N2CCCC2=O)cc1 | -11% | i | -26% | ? | -14% | 0.56µM*
COc1cc(CN2CCC(C(=O)NCCC(C)C)CC2)ccc1OCc1ccccc1 | -12% | i | -24% | 4% | 10% | 3%
CCN1CCN(C(=O)Cn2ncc3c4ccccc4n(Cc4c(C)cc(C)cc4C)c3c2=O)CC1 | 16µM* | / | -96% | / | / | /
O=C(Nc1nnc(C2=COCCO2)o1)c1cccc([N+](=O)[O-])c1 | -1% | i | 0% | 1µM* | -9% | 4µM*
CC1CN(C(=S)Nc2ccc(Cl)cc2)CC(C)O1 (configuration not stated) | 4% | / | -1% | -43% | -10% | -25%
CCOCCCN(Cc1ccco1)S(=O)(=O)c1cc2c(cc1Cl)NC(=O)CO2 | -27% | / | -7% | / | / | /
CCN(CC(=O)Nc1c(F)cccc1F)C(=O)c1ccccn1 | 4% | i | 1% | / | 11% | /
COc1cccc(-c2csc3ncnc(Sc4nnnn4C)c23)c1 | ? | ? | 10% | / | ? | /
CCc1ccccc1NC(=O)C(=O)NCCc1sc(-c2cccc(C)c2)nc1C | -2% | i | -15% | / | 11% | /
Cc1ccc(Cl)cc1N1CCN(C(=O)C2CCN(S(=O)(=O)c3cn(C)cn3)CC2)CC1 | 29% | / | -20% | / | / | /
Cc1ccsc1/C=N/NC(=S)NCCc1ccccc1 | -10% | ? | -14% | 1µM* | -4% | 6.3µM*
